The whole screen tested about 360,000 compounds, of which about 290 (0.081%) were called active. The sample as a whole holds a higher share of actives than the screen did. A number with no mark means an inactive call. The call rests on the fitted dose curve; in most records, active means well fitted activation curve with a large enough effect; inconclusive means small, poorly fitted or top-dose-only effect; inactive means no such curve, though single readings can be large or run the other way.
Potency means the concentration at half of the fitted maximal effect.

Sequence of Rap guanine nucleotide exchange factor 4 (Homo sapiens) (Q8WZA2 whole entry, looked up): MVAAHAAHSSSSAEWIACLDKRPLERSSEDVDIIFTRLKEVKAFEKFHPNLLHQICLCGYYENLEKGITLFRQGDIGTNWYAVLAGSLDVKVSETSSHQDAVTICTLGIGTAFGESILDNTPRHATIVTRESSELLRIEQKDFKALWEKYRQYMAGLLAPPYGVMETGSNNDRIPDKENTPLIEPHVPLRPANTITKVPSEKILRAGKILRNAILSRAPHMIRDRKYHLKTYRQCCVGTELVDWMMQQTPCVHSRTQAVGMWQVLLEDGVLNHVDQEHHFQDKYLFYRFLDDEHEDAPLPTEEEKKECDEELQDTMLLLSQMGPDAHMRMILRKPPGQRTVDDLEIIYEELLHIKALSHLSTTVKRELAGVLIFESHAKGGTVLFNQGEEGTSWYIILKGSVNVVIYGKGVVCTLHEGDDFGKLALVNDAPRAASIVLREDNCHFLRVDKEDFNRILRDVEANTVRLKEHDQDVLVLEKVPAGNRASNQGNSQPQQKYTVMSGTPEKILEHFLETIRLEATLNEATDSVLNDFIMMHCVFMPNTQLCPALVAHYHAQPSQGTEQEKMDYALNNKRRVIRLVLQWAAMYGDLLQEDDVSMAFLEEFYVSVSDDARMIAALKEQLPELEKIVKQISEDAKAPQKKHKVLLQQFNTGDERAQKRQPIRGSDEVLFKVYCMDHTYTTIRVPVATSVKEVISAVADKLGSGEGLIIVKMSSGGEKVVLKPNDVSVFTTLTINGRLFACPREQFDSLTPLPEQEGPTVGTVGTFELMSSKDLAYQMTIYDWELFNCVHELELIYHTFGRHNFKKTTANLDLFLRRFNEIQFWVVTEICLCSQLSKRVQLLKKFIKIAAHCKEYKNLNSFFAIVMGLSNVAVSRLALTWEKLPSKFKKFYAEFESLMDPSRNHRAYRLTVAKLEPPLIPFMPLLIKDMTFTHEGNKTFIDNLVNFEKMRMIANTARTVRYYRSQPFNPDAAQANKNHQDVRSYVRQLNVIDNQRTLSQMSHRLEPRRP

In this test the target is Rap guanine nucleotide exchange factor 4 (Homo sapiens) (UniProt Q8WZA2). Description: qHTS for Agonist of cAMP-regulated guanine nucleotide exchange factor 4 (EPAC2): primary screen. Further: nearly all actives have a fitted effect of over 50% in size. The following applies: biochemical qHTS; Potency: EPAC2 activation; series mostly up to 154 µM; activation: at the top concentration. From the text:
In multi-cellular eukaryotic organisms, the effects of cAMP are transduced by two ubiquitously-expressed intracellular cAMP receptors, the classic protein kinase A/cAMP-dependent protein kinase (PKA/cAPK) and the more recently discovered exchange protein directly activated by cAMP/cAMP-regulated guanine nucleotide exchange factor (EPAC/cAMP-GEF). Both PKA and EPAC are ubiquitously expressed in all tissues, and an increase in intracellular cAMP levels will lead to the activation of both PKA and EPAC. Therefore, careful dissections of the individual role and relative contribution of EPAC and PKA within the overall cAMP signaling in various model systems are critical for further elucidating the mechanism of cAMP signaling. To date no EPAC-specific antagonists and agonist, as well as isoform-specific agonists have been reported, and developing EPAC-specific pharmacological probes to determine the physiological functions that EPAC play in the overall cAMP-mediated signaling remains a major challenge within the research field. Furthermore, identified regulators of EPAC may lead to new mechanism-based therapeutic strategies specifically targeting the EPAC / cAMP-signaling components as EPAC has been implicated to play important roles in major human pathological conditions such as diabetes, heart disease, and cancer.
This qHTS will be used to screen the Molecular Libraries Small Molecule Repository (MLSMR) as a concentration-titration series using the NCGC unique quantitative screening (qHTS) platform to find activators for EPAC2. In addition, this assay will also be used as a counterscreen for the EPAC1 qHTS. This fluorescent based assay is developed and validated for EPAC2 that measures exchange using EPAC effector Rap1 complex with BODIPY-GDP, a GDP analog with a tethered fluorophores. Activators are identified by monitoring the change in fluorescence signal as the exchanged free BODIPY-GDP has a reduced fluorescence compared to Rap1-bound BODIPY-GDP. […] in signal (activation) is the desired outcome for the EPAC2 agonist while no activity in this assay is desired for the EPAC1 agonist counterscreen.
[1] de Rooij, J., Zwartkruis, F. J., Verheijen, M. H., Cool, R. H., Nijman, S. M., Wittinghofer, A., and Bos, J.L. (1998) Nature 396, 474-477
[2] Kawasaki, H., Springett, G. M., Mochizuki, N., Toki, S., Nakaya, M., Matsuda, M., Housman, D. E., and Graybiel, A. M. (1998) Science 282, 2275-2279
NIH Chemical Genomics Center [NCGC]
NIH Molecular Libraries Probe Centers Network [MLPCN]
Assay Submitter (PI): Xiaodong Cheng, The University of Texas, Medical Branch
Briefly, three uL of reagents (100 nM EPAC2, 250 nM RAP1B-BODIPY-GDP, 50 uM GDP) were dispensed into a 1536-well Greiner black solid-bottom medium binding assay plate. Controls and test compounds (23 nL) were transferred to the plate via a Kalypsys pin tool equipped with a 1536-pin array. The plates were centrifuged at 1,000 rpm for 15 seconds followed by 5 minute incubation at room temperature. The assay plates were read at 5 minute intervals for 30 minutes in the ViewLux plate reader using 480nm excitation and 540nm emission filters. The results were normalized to the agonist positive control of 6.5 mM cAMP.
A general note: In qHTS, concentration-response curves come from the screen itself.
Consider `COc1cccc(N2C(=O)NC(=O)/C(=C\c3cn(C)c4ccccc34)C2=O)c1`, for which the Potency is 100 µM (active).

On to `CSC1=NP(=S)(SC)N(C)c2nc3n(c21)CCC3` (stereo not given), for which the “activation” value was 9.22%.

Take `CC1C(=O)OC2CCN3CC=C(COC(=O)C(C)(O)C1(C)O)C23` (stereo not given): the “activation” value was -2.81%.

Regarding `CC(=O)c1ccc(OC(NC(=O)Cc2ccccc2)C(Cl)(Cl)Cl)cc1` (stereo not given), the “activation” value is 6.08%.

`CCc1nc2ccccc2c(=O)n1-c1cccc(OC)c1`: the “activation” value is 1.81%.
